In PubChem BioAssay AID1159580 (chemical genetic matrix, 2015):
About 2,000 (36%) of roughly 5,500 compounds were called active. Not shown: some 18% with an inconclusive outcome. Cut-off read from the data, not from the text of the source: active = normalized growth mostly below about 0.91 (no sharp cut-off); inconclusive = no clear call, values can overlap the other calls; inactive = mostly above about 0.92. This is one part of the list.

Test: chemical genetic growth profiling, strain panel (AID 1159580);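 note: tested at 20 µM; growth read once vehicle control cultures reached saturation at 30 °C; 1 = growth at the plate median or of vehicle wells; lower values mean less growth of the strain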
Details: growth OD

Measured: normalized growth

COc1c(N2CCNC(C)C2)c(F)cc2c(=O)c(C(=O)O)cn(C3CC3)c12 (configuration not stated)
inactive: S. cerevisiae deletion strains, locus YJR075W, strain HOC1, hits give low values 0.989 | S. cerevisiae deletion strains, locus YKL009W, strain mrt4, hits give low values 1.02 | S. cerevisiae deletion strains, locus YKL068W, hits give low values 0.997 | S. cerevisiae deletion strains, locus YKL085W, strain MDH1 (second series), hits give low values 0.995 | S. cerevisiae deletion strains, locus YKL085W, strain MDH1, hits give low values 0.995 | S. cerevisiae deletion strains, locus YKL160W, strain elf1, hits give low values 0.975 | S. cerevisiae deletion strains, locus YKL190W, strain CNB1, hits give low values 1.01 | S. cerevisiae deletion strains, locus YKR001C, strain vps1, hits give low values 0.996 | S. cerevisiae deletion strains, locus YKR026C, strain gcn3, hits give low values 0.987 | S. cerevisiae deletion strains, locus YKR091W, strain srl3, hits give low values 0.98 | S. cerevisiae deletion strains, locus YLL001W, strain dnm1, hits give low values 0.998 | S. cerevisiae deletion strains, locus YLL026W, hits give low values 0.985 | S. cerevisiae deletion strains, locus YLL041C, strain sdh2, hits give low values 0.988 | S. cerevisiae deletion strains, locus YLR027C, strain aat2, hits give low values 0.99 | S. cerevisiae deletion strains, locus YLR039C, strain RIC1, hits give low values 0.837 | S. cerevisiae deletion strains, locus YLR058C, strain SHM2, hits give low values 1 | S. cerevisiae deletion strains, locus YLR102C, strain apc9, hits give low values 0.988 | S. cerevisiae deletion strains, locus YLR113W, strain HOG1, hits give low values 1.03 | S. cerevisiae deletion strains, locus YLR221C, strain rsa3, hits give low values 0.975 | S. cerevisiae deletion strains, locus YLR258W, strain gsy2, hits give low values 0.987 | S. cerevisiae deletion strains, locus YLR262C, strain YPT6 (second series), hits give low values 0.915 | S. cerevisiae deletion strains, locus YLR262C, strain YPT6, hits give low values 0.846 | S. cerevisiae deletion strains, locus YLR268W, strain sec22, hits give low values 0.988 | S. cerevisiae deletion strains, locus YLR330W, strain CHS5, hits give low values 1.01 | S. cerevisiae deletion strains, locus YLR342W, strain FKS1 (second series), hits give low values 0.881 | S. cerevisiae deletion strains, locus YLR342W, strain FKS1, hits give low values 0.972 | S. cerevisiae deletion strains, locus YLR357W, strain rsc2, hits give low values 0.934 | S. cerevisiae deletion strains, locus YLR370C, strain arc18, hits give low values 0.978 | S. cerevisiae deletion strains, locus YLR371W, strain rom2, hits give low values 0.989 | S. cerevisiae deletion strains, locus YLR384C, strain iki3, hits give low values 0.995 | S. cerevisiae deletion strains, locus YLR418C, strain cdc73, hits give low values 0.973 | S. cerevisiae deletion strains, locus YML016C, strain PPZ1, hits give low values 1.01 | S. cerevisiae deletion strains, locus YML120C, strain ndi1, hits give low values 0.984 | S. cerevisiae deletion strains, locus YML124C, strain tub3, hits give low values 0.985 | S. cerevisiae deletion strains, locus YMR058W, strain fet3, hits give low values 0.992 | S. cerevisiae deletion strains, locus YMR078C, strain ctf18, hits give low values 0.974 | S. cerevisiae deletion strains, locus YMR125W, strain sto1, hits give low values 0.928 | S. cerevisiae deletion strains, locus YMR129W, hits give low values 0.974 | S. cerevisiae deletion strains, locus YMR205C, strain PFK2, hits give low values 0.996 | S. cerevisiae deletion strains, locus YMR223W, strain ubp8, hits give low values 0.999 | S. cerevisiae deletion strains, locus YMR231W, strain pep5, hits give low values 0.993 | S. cerevisiae deletion strains, locus YMR263W, strain SAP30, hits give low values 1.01 | S. cerevisiae deletion strains, locus YMR307W, strain GAS1, hits give low values 0.845 | S. cerevisiae deletion strains, locus YNL067W, strain RPL9B, hits give low values 1 | S. cerevisiae deletion strains, locus YNL071W, strain lat1, hits give low values 0.985 | S. cerevisiae deletion strains, locus YNL128W, strain TEP1, hits give low values 1.03 | S. cerevisiae deletion strains, locus YNL153C, strain GIM3, hits give low values 1.01 | S. cerevisiae deletion strains, locus YNL183C, strain NPR1, hits give low values 0.983 | S. cerevisiae deletion strains, locus YNL209W, strain ssb2, hits give low values 0.986 | S. cerevisiae deletion strains, locus YNL233W, strain BNI4, hits give low values 1.01 | S. cerevisiae deletion strains, locus YNL248C, strain rpa49, hits give low values 0.917 | S. cerevisiae deletion strains, locus YNL271C, strain bni1, hits give low values 1 | S. cerevisiae deletion strains, locus YNL298W, strain CLA4, hits give low values 1.02 | S. cerevisiae deletion strains, locus YNL307C, strain MCK1, hits give low values 1 | S. cerevisiae deletion strains, locus YNL322C, strain KRE1 (second series), hits give low values 0.967 | S. cerevisiae deletion strains, locus YNL322C, strain KRE1, hits give low values 1.01 | S. cerevisiae deletion strains, locus YNR049C, strain mso1, hits give low values 0.963 | S. cerevisiae deletion strains, locus YNR052C, strain pop2, hits give low values 1 | S. cerevisiae deletion strains, locus YOL006C, strain TOP1, hits give low values 0.936 | S. cerevisiae deletion strains, locus YOL012C, strain htz1 0.555 | S. cerevisiae deletion strains, locus YOL147C, strain pex11, hits give low values 1 | S. cerevisiae deletion strains, locus YOR001W, strain rrp6, hits give low values 0.986 | S. cerevisiae deletion strains, locus YOR061W, strain CKA2, hits give low values 1.01 | S. cerevisiae deletion strains, locus YOR069W, strain VPS5, hits give low values 1.01 | S. cerevisiae deletion strains, locus YOR070C, strain gyp1, hits give low values 0.994 | S. cerevisiae deletion strains, locus YOR080W, strain dia2, hits give low values 0.97 | S. cerevisiae deletion strains, locus YOR083W, strain WHI5, hits give low values 1 | S. cerevisiae deletion strains, locus YOR106W, strain vam3, hits give low values 0.994 | S. cerevisiae deletion strains, locus YOR136W, strain idh2, hits give low values 1 | S. cerevisiae deletion strains, locus YOR144C, strain elg1, hits give low values 0.998 | S. cerevisiae deletion strains, locus YOR184W, strain ser1, hits give low values 0.99 | S. cerevisiae deletion strains, locus YOR231W, strain MKK1, hits give low values 1.01 | S. cerevisiae deletion strains, locus YOR265W, strain rbl2, hits give low values 0.984 | S. cerevisiae deletion strains, locus YOR270C, strain vph1, hits give low values 0.896 | S. cerevisiae deletion strains, locus YOR290C, strain snf2, hits give low values 0.951 | S. cerevisiae deletion strains, locus YOR316C, strain cot1, hits give low values 0.995 | S. cerevisiae deletion strains, locus YPL051W, strain arl3, hits give low values 0.975 | S. cerevisiae deletion strains, locus YPL055C, strain LGE1, hits give low values 0.992 | S. cerevisiae deletion strains, locus YPL078C, strain atp4, hits give low values 0.99 | S. cerevisiae deletion strains, locus YPL106C, strain sse1, hits give low values 0.946 | S. cerevisiae deletion strains, locus YPL240C, strain hsp82, hits give low values 0.986 | S. cerevisiae deletion strains, locus YPL241C, strain CIN2, hits give low values 1.01 | S. cerevisiae deletion strains, locus YPL256C, strain CLN2, hits give low values 0.956 | S. cerevisiae deletion strains, locus YPR119W, strain clb2, hits give low values 0.997 | S. cerevisiae deletion strains, locus YPR141C, strain kar3, hits give low values 1 | S. cerevisiae deletion strains, locus YPR163C, strain tif3, hits give low values 1 | S. cerevisiae deletion strains, locus YPR167C, strain met16, hits give low values 0.996 | S. cerevisiae deletion strains, strain wtn01, hits give low values 0.996 | S. cerevisiae strains, strain wild type, hits give low values 1.01
active: S. cerevisiae deletion strains, locus YLR320W, strain mms22, hits give low values 0.75 | S. cerevisiae deletion strains, locus YML032C, strain rad52, hits give low values 0.492 | S. cerevisiae deletion strains, locus YNL250W, strain rad50, hits give low values 0.868
